Columns and labels:
Experiment in all cases: DAPPL (digital affinity profiling via proximity ligation, sequencing); 10 mM Tris-HCl pH 7.5, 50 mM NaCl, 1 mM DTT, 4% glycerol, room temperature, 30 min; GST-TFs on glutathione beads, 16-mer random dsDNA library, 0.1% formaldehyde crosslink after washing; high values mean tight binding
FEV = target: T1, FEV (Homo sapiens, UniProt Q99581 1-238); conditions: protein: recombinant; tags: N-terminal GST; dsDNA, one strand shown
T1 sequence: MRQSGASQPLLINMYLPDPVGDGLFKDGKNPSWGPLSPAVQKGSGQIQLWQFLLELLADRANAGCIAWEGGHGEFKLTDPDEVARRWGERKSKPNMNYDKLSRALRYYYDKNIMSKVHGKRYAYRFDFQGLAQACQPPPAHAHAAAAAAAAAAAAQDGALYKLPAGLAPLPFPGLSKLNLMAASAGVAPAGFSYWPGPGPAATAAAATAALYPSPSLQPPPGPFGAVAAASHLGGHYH
Method in brief: (§1)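 Sequencing on an Illumina NextSeq500 followed washing, crosslinking with 0.1% formaldehyde, proximity ligation (BsaI/T4 ligase, 1 h, 37 °C) and PCR amplification of pools that had been incubated for 30 min at room temperature with 200 nmole of a random double-stranded 16-mer DNA library in Tris/NaCl/DTT/glycerol buffer. Each pool held DNA-barcoded human transcription factors, expressed in yeast as GST fusions and captured on glutathione beads, plus a tag-only sample. Binding signal is a hexamer's read frequency for a factor divided by its frequency in the tag-only sample.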

ETV5 = ETV5 (Homo sapiens, UniProt P41161 1-510); conditions: protein: recombinant; tags: N-terminal GST; dsDNA, one strand shown
Method in brief: as §1

HSF1 = HSF1 (Homo sapiens, UniProt Q00613 1-529); conditions: protein: recombinant; tags: N-terminal GST; chain copies: 3; dsDNA, one strand shown
Method in brief: as §1

SPIC = target: T2, SPIC (Homo sapiens, UniProt Q8N5J4 1-248); conditions: protein: recombinant; tags: N-terminal GST; dsDNA, one strand shown
T2 sequence: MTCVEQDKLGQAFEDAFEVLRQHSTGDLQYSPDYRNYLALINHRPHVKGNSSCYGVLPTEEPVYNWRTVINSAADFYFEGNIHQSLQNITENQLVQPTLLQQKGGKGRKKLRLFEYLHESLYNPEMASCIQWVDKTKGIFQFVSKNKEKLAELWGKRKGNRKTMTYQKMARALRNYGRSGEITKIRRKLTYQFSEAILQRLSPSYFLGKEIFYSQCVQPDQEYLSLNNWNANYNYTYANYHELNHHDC
Method in brief: as §1

ELF4 = ELF4 (Homo sapiens, UniProt Q99607 1-663); conditions: protein: recombinant; tags: N-terminal GST; dsDNA, one strand shown
Method in brief: as §1

ELK4 = target: T3, ELK4 (Homo sapiens, UniProt P28324-2 1-405); conditions: protein: recombinant; tags: N-terminal GST; dsDNA, one strand shown
T3 sequence: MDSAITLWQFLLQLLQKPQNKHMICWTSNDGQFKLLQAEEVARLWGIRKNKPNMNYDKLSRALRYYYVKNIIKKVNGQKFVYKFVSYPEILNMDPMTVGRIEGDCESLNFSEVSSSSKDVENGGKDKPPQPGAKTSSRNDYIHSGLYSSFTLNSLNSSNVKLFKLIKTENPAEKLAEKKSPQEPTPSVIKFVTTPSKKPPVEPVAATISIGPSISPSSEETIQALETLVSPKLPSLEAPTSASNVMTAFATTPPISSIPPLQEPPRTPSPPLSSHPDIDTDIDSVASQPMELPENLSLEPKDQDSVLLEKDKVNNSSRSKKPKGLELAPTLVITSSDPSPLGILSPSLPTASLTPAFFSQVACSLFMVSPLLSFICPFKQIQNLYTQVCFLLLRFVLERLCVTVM
Method in brief: as §1

ETV2 = target: T4, ETV2 (Homo sapiens, UniProt O00321 1-342); conditions: protein: recombinant; tags: N-terminal GST; dsDNA, one strand shown
T4 sequence: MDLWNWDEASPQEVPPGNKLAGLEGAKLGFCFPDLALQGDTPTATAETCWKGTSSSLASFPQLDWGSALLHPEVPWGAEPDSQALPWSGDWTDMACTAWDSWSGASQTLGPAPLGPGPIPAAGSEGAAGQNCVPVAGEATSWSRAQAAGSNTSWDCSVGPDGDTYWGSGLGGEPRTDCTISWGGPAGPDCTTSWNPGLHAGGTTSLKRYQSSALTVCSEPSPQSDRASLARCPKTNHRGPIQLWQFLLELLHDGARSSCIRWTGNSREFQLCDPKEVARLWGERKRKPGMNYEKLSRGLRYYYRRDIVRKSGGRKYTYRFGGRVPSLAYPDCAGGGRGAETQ
Method in brief: as §1

ELF3 = target: T5, ELF3 (Homo sapiens, UniProt P78545 1-371); conditions: protein: recombinant; tags: N-terminal GST; dsDNA, one strand shown
T5 sequence: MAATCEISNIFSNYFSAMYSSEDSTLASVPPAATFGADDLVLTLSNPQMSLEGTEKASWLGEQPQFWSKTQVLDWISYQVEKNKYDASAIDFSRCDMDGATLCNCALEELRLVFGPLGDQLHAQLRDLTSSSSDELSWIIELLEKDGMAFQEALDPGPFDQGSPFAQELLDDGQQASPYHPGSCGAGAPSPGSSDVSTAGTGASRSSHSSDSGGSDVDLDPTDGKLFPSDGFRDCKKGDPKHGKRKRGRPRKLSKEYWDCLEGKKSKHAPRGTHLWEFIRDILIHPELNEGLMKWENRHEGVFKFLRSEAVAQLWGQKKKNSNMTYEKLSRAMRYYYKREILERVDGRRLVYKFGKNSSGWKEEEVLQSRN
Method in brief: as §1

CRX = CRX (Homo sapiens, UniProt O43186 1-299); conditions: protein: recombinant; tags: N-terminal GST; dsDNA, one strand shown
Method in brief: as §1

ETV1 = ETV1 (Homo sapiens, UniProt P50549 1-477); conditions: protein: recombinant; tags: N-terminal GST; dsDNA, one strand shown
Method in brief: as §1

Chain of CRX (O43186 whole entry): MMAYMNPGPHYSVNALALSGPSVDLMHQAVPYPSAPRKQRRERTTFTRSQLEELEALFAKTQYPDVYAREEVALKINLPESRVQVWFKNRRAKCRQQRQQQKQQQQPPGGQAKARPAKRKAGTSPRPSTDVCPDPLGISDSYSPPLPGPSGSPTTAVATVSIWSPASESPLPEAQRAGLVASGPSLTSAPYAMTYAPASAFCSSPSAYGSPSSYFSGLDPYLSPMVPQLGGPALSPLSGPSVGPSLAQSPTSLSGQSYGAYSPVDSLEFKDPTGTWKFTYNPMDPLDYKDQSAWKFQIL
Chain of ETV5 (P41161 whole entry): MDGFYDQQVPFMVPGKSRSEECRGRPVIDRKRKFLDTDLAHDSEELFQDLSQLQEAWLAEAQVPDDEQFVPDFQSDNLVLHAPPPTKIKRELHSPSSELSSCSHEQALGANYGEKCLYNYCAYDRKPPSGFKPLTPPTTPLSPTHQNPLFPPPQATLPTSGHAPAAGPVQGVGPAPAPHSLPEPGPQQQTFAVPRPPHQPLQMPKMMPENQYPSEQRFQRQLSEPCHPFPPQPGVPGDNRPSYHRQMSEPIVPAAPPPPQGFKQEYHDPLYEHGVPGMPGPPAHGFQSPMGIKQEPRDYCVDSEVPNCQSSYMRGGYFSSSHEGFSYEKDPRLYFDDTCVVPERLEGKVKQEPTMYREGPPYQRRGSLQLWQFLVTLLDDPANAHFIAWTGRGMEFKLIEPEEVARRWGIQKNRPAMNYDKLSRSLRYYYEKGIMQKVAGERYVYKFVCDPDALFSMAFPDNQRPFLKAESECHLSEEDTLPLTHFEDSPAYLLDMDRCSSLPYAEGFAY
Chain of ETV1 (P50549 whole entry): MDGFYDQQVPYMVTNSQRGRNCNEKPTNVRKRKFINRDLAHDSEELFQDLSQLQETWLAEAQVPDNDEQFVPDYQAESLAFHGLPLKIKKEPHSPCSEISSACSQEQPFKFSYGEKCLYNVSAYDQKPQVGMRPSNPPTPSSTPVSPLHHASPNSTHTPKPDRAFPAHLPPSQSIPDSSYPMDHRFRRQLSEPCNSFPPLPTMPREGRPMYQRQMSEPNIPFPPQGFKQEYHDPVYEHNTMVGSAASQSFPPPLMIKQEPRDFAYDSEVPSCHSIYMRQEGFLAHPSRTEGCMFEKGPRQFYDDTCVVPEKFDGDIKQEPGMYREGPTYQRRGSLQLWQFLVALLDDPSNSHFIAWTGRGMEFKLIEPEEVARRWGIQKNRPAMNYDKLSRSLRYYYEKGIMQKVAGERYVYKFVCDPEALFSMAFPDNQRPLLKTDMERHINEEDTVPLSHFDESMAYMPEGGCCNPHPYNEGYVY
Chain of HSF1 (Q00613 whole entry): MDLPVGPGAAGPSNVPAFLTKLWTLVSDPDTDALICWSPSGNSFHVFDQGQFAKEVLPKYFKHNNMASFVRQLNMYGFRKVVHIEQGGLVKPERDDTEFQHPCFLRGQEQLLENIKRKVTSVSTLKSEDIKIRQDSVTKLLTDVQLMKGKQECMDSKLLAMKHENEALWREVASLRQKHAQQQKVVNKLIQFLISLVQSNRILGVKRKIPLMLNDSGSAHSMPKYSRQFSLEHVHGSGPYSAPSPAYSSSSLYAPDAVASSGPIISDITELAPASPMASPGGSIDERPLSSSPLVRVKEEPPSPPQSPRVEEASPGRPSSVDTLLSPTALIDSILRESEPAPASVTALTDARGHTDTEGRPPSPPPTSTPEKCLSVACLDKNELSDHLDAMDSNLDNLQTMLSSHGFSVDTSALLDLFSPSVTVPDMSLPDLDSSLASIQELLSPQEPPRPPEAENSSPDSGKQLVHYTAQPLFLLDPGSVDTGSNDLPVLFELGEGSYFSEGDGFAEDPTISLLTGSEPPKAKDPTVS
Chain of ELF4 (Q99607 whole entry): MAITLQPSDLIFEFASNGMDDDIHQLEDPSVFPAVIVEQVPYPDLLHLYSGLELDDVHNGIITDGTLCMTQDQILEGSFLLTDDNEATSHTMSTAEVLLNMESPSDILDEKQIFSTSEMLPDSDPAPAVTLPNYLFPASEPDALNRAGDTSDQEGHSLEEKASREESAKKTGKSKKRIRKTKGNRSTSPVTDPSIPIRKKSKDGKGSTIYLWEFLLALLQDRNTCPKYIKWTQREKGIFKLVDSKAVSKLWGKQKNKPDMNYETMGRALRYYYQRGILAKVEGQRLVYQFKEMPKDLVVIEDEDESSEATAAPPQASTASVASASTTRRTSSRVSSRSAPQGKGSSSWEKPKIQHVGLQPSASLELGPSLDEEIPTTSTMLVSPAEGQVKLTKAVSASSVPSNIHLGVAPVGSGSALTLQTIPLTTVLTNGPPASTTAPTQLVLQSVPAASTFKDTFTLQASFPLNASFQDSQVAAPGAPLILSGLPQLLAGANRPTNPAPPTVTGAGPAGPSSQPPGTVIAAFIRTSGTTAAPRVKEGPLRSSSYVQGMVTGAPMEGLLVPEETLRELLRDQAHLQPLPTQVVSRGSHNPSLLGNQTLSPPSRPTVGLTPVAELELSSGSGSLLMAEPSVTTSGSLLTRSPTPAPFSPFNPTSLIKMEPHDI

## CCTTAC
FEV
  binding signal: 1.21 fold enrichment (6-mer frequency, TF over GST control)
ETV5
  binding signal: 1.36 fold enrichment (6-mer frequency, TF over GST control)
HSF1
  binding signal: 1.15 fold enrichment (6-mer frequency, TF over GST control)
SPIC
  binding signal: 1.22 fold enrichment (6-mer frequency, TF over GST control)
ELF4
  binding signal: 1.38 fold enrichment (6-mer frequency, TF over GST control)
ELK4
  binding signal: 1.13 fold enrichment (6-mer frequency, TF over GST control)
ETV2
  binding signal: 1.33 fold enrichment (6-mer frequency, TF over GST control)
ELF3
  binding signal: 1.34 fold enrichment (6-mer frequency, TF over GST control)
CRX
  binding signal: 1.17 fold enrichment (6-mer frequency, TF over GST control)
ETV1
  binding signal: 1.21 fold enrichment (6-mer frequency, TF over GST control)
